# In ChEMBL document CHEMBL1961873, “Compounds: GSK PKIS; Assays: Nanosyn kinase panel” (2012):
# Several values for one entry are separate records, joined by “and”; a condition that tells them apart may be missing. Equal entries are not always repeated.
# How the values were obtained:
# [1] = molecular target: T1, Inhibitor of nuclear factor kappa-B kinase subunit epsilon (Homo sapiens) (UniProt Q14164); conditions: at 1 µM;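 note: reported values are averaged percent inhibition figures against human IKKε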
# T1 sequence (whole entry): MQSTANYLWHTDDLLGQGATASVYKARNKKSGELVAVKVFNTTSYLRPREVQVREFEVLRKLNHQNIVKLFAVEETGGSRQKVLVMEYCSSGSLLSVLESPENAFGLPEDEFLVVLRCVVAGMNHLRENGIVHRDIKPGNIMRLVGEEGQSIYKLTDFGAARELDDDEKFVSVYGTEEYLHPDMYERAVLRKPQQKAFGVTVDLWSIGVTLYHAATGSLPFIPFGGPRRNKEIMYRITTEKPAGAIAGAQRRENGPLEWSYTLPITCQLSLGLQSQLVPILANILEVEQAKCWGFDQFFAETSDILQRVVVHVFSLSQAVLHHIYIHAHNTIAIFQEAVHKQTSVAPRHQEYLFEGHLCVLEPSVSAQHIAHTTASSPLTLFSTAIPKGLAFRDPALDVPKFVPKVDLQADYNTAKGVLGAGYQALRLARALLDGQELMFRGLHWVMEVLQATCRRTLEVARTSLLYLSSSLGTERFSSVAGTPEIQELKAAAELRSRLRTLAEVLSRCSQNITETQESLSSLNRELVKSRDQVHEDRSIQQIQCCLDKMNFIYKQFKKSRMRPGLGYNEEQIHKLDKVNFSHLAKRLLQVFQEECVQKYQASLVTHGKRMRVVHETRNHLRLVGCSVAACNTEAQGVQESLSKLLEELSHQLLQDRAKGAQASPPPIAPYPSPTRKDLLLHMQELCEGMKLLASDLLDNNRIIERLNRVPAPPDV
# [2] = molecular target: T2, Serine/threonine-protein kinase Nek1 (Homo sapiens) (UniProt Q96PY6); conditions: at 0.1 µM
# T2 sequence (whole entry): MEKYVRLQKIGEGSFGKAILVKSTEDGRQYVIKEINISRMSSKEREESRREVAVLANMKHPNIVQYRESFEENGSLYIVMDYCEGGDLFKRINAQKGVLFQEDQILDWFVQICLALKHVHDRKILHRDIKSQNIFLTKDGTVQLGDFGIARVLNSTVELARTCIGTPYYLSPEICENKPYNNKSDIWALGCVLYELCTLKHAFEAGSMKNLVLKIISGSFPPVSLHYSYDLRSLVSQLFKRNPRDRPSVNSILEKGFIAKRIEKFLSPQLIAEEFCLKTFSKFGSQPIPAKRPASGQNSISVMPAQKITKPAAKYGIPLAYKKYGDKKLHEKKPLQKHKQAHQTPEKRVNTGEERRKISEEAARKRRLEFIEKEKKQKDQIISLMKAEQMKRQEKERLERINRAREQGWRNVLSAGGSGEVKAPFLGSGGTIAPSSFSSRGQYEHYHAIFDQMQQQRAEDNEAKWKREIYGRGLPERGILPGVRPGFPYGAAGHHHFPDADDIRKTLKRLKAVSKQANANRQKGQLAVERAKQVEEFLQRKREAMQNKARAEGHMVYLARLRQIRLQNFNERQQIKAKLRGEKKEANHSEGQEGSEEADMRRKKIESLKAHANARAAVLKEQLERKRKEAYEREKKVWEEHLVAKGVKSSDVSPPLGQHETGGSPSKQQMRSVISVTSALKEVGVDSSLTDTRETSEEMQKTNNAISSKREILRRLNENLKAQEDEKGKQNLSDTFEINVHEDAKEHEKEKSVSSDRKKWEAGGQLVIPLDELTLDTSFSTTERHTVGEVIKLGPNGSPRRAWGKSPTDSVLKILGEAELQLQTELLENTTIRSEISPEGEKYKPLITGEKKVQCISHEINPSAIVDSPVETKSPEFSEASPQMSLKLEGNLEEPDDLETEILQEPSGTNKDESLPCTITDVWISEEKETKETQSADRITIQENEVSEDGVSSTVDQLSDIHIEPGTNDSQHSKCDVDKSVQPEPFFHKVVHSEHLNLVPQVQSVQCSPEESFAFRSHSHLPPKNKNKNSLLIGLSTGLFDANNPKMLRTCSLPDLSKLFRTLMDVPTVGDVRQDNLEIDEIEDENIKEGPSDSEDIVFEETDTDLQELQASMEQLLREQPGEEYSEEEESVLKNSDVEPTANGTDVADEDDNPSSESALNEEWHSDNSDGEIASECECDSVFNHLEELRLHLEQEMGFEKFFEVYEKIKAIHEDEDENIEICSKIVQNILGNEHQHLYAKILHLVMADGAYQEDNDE
# [3] = molecular target: T2, Serine/threonine-protein kinase Nek1 (Homo sapiens); conditions: at 1 µM
# [4] = molecular target: T3, Serine/threonine-protein kinase Nek2 (Homo sapiens) (UniProt P51955); conditions: at 0.1 µM
# T3 sequence (whole entry): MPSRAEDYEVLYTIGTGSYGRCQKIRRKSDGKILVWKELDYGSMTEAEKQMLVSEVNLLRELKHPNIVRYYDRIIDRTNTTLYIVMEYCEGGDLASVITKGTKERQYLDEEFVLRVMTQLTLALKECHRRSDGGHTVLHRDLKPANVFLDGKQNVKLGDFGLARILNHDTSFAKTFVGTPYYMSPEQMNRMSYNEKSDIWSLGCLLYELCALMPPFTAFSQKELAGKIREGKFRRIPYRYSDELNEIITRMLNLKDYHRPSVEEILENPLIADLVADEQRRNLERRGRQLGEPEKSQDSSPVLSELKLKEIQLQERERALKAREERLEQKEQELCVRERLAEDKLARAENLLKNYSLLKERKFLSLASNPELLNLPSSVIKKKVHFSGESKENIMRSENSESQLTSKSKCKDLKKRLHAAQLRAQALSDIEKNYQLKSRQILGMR
# [5] = molecular target: T3, Serine/threonine-protein kinase Nek2 (Homo sapiens); conditions: at 1 µM
# [6] = molecular target: Serine/threonine-protein kinase Nek6 (Homo sapiens) (UniProt Q9HC98); conditions: at 0.1 µM
# Chain of Serine/threonine-protein kinase Nek6 (Homo sapiens) (Q9HC98 whole entry): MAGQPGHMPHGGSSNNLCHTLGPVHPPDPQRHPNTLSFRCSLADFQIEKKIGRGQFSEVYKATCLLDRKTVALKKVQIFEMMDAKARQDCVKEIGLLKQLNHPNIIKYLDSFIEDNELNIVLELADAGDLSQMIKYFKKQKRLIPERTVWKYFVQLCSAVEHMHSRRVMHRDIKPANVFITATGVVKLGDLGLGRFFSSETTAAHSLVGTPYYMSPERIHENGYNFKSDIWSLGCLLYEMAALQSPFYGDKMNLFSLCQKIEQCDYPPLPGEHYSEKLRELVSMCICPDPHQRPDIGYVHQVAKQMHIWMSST
# [7] = molecular target: Serine/threonine-protein kinase Nek6 (Homo sapiens) (UniProt Q9HC98); conditions: at 1 µM
# [8] = molecular target: Serine/threonine-protein kinase Nek7 (Homo sapiens) (UniProt Q8TDX7); conditions: at 0.1 µM
# Chain of Serine/threonine-protein kinase Nek7 (Homo sapiens) (Q8TDX7 whole entry, looked up): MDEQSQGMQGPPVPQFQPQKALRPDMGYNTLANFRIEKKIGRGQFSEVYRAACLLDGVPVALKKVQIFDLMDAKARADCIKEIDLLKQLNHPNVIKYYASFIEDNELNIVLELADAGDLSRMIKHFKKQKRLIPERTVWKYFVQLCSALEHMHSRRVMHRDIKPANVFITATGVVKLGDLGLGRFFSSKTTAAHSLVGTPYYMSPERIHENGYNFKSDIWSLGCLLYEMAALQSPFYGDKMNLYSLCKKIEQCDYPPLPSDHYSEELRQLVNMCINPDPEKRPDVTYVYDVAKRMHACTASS
# [9] = molecular target: Serine/threonine-protein kinase Nek7 (Homo sapiens) (UniProt Q8TDX7); conditions: at 1 µM
# [10] = molecular target: T4, Serine/threonine-protein kinase Nek9 (Homo sapiens) (UniProt Q8TD19); conditions: at 0.1 µM
# T4 sequence (whole entry): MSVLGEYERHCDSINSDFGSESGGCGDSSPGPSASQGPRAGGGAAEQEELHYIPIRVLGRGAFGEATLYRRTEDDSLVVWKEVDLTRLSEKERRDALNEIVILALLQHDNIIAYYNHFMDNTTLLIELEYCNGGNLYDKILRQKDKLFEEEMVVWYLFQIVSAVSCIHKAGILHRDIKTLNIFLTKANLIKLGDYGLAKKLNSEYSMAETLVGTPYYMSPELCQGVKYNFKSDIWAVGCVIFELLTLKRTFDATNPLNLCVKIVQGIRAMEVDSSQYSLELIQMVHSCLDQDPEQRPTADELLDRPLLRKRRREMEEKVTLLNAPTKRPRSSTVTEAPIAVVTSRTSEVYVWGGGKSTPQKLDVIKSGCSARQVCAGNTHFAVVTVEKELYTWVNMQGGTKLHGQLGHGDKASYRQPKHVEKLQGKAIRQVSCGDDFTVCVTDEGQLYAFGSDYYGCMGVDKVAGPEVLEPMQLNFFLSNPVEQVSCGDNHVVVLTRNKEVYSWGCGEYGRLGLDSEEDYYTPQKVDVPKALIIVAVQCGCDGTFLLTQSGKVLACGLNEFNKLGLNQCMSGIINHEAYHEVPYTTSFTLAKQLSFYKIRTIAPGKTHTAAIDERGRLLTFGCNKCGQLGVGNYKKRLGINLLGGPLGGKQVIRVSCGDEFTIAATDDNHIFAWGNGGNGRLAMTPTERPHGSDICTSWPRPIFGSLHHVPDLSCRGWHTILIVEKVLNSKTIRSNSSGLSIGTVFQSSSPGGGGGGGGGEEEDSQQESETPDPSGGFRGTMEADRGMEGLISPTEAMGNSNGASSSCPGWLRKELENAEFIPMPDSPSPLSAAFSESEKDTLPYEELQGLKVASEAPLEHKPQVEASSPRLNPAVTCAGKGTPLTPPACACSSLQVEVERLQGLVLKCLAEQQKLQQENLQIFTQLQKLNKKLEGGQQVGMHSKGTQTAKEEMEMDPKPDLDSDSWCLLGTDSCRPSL
# [11] = molecular target: T4, Serine/threonine-protein kinase Nek9 (Homo sapiens); conditions: at 1 µM
# [12] = molecular target: Serine/threonine-protein kinase PLK1 (Homo sapiens) (UniProt P53350); conditions: at 0.1 µM
# Chain of Serine/threonine-protein kinase PLK1 (Homo sapiens) (P53350 whole entry): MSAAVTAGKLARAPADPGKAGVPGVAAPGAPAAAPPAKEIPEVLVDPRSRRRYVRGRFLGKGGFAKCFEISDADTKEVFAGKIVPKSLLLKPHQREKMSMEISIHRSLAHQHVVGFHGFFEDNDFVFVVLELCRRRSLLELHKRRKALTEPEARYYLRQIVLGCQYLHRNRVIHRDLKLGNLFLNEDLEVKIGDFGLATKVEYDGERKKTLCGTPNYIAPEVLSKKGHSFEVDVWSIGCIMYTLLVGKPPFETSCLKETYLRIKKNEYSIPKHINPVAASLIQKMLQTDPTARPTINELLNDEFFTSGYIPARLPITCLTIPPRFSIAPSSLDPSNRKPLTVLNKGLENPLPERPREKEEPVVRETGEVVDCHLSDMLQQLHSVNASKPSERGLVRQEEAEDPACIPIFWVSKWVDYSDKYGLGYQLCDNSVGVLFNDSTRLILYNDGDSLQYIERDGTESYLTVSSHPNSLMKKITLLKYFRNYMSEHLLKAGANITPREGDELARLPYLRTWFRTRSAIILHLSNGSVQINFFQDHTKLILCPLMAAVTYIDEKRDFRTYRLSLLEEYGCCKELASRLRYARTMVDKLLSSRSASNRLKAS
# [13] = molecular target: Serine/threonine-protein kinase PLK1 (Homo sapiens) (UniProt P53350); conditions: at 1 µM
# [14] = molecular target: T5, Dual specificity protein kinase TTK (Homo sapiens) (UniProt P33981); conditions: at 0.1 µM
# T5 sequence (whole entry): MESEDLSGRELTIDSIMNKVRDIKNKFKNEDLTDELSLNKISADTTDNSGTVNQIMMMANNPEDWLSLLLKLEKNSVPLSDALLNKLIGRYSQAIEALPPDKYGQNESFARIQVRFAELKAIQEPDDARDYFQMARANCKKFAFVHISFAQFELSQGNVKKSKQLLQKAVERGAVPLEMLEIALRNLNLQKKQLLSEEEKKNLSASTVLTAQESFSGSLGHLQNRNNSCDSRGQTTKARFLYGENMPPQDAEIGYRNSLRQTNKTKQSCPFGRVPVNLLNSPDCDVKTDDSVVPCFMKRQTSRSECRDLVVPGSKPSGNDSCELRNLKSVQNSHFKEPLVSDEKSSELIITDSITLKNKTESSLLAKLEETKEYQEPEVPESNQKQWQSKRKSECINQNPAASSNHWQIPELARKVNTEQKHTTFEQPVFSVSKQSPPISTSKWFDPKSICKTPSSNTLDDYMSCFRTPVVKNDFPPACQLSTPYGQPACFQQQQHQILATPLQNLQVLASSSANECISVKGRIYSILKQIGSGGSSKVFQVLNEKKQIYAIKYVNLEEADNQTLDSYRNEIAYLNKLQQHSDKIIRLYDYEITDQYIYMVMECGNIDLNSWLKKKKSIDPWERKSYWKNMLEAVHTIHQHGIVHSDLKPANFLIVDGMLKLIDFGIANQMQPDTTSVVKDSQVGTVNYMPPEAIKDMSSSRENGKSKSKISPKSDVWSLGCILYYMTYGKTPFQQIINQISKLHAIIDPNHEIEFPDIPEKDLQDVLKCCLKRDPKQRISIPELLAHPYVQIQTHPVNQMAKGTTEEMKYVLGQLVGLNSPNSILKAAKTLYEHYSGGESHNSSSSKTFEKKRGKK
# [15] = test system: T6, Receptor-type tyrosine-protein kinase FLT3 (Homo sapiens), P36888 [D835Y]; conditions: at 1 µM
# T6 sequence (whole entry): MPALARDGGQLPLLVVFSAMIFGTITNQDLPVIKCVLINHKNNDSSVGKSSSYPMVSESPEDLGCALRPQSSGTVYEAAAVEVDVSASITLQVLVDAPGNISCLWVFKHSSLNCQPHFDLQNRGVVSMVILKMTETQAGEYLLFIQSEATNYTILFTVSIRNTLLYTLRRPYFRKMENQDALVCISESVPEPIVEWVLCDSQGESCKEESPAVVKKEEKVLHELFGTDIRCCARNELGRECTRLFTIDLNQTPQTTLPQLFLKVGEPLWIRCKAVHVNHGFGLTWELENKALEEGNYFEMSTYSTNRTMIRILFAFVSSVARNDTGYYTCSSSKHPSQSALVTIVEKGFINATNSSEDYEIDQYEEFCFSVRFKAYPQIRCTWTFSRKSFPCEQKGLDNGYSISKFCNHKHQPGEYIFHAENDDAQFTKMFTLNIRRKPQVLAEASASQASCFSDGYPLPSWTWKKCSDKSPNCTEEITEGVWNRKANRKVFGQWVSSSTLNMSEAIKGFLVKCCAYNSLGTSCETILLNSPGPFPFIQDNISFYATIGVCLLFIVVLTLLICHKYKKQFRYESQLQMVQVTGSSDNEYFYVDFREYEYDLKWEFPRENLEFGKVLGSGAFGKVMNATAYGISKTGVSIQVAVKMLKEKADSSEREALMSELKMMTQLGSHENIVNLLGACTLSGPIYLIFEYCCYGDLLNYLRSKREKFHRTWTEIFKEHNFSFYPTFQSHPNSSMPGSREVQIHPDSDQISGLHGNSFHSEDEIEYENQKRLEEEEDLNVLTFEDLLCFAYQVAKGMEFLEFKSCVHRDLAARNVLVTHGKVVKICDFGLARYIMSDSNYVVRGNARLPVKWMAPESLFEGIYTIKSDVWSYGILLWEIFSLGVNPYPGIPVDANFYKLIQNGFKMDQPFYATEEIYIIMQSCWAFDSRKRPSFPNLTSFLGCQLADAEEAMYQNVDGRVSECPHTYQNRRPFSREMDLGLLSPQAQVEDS
# [16] = molecular target: Vascular endothelial growth factor receptor 3 (Homo sapiens) (UniProt P35916); conditions: at 0.1 µM
# Chain of Vascular endothelial growth factor receptor 3 (Homo sapiens) (P35916 whole entry): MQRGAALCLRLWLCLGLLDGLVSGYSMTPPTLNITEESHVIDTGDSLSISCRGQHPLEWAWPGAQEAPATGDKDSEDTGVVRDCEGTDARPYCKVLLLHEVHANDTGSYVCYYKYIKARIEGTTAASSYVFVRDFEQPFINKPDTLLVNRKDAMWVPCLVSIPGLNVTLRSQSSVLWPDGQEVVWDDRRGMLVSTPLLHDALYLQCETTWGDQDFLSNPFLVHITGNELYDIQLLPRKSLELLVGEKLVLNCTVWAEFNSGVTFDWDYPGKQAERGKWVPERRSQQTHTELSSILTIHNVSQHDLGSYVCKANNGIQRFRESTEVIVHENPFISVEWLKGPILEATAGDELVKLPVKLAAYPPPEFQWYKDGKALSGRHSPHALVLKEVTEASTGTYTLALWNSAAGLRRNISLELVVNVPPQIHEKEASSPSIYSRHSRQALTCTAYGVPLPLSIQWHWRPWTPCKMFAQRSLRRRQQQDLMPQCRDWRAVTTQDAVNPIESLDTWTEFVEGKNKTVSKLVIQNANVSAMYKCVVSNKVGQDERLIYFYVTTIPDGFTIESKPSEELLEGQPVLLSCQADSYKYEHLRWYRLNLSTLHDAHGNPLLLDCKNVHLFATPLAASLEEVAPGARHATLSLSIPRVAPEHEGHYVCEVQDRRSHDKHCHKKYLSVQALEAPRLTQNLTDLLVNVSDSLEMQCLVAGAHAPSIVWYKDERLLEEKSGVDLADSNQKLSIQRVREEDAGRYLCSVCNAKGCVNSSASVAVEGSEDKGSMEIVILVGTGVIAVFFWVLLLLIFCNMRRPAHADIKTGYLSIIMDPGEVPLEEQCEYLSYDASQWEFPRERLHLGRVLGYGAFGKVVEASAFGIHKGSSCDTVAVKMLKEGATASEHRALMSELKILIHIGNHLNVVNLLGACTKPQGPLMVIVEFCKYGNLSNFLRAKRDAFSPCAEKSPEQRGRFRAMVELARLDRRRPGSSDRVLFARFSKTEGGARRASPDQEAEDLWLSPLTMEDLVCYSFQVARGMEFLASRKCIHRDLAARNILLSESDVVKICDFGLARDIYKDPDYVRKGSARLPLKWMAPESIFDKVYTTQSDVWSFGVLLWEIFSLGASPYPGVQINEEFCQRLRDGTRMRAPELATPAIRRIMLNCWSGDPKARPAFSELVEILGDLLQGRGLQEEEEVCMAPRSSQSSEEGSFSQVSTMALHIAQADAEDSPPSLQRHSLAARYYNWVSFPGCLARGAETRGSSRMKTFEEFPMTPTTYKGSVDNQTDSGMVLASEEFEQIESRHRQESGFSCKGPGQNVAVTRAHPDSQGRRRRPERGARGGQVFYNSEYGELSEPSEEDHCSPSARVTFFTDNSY
# [17] = molecular target: Vascular endothelial growth factor receptor 3 (Homo sapiens) (UniProt P35916); conditions: at 1 µM
# [18] = molecular target: Macrophage colony-stimulating factor 1 receptor (Homo sapiens) (UniProt P07333); conditions: at 0.1 µM
# Chain of Macrophage colony-stimulating factor 1 receptor (Homo sapiens) (P07333 whole entry): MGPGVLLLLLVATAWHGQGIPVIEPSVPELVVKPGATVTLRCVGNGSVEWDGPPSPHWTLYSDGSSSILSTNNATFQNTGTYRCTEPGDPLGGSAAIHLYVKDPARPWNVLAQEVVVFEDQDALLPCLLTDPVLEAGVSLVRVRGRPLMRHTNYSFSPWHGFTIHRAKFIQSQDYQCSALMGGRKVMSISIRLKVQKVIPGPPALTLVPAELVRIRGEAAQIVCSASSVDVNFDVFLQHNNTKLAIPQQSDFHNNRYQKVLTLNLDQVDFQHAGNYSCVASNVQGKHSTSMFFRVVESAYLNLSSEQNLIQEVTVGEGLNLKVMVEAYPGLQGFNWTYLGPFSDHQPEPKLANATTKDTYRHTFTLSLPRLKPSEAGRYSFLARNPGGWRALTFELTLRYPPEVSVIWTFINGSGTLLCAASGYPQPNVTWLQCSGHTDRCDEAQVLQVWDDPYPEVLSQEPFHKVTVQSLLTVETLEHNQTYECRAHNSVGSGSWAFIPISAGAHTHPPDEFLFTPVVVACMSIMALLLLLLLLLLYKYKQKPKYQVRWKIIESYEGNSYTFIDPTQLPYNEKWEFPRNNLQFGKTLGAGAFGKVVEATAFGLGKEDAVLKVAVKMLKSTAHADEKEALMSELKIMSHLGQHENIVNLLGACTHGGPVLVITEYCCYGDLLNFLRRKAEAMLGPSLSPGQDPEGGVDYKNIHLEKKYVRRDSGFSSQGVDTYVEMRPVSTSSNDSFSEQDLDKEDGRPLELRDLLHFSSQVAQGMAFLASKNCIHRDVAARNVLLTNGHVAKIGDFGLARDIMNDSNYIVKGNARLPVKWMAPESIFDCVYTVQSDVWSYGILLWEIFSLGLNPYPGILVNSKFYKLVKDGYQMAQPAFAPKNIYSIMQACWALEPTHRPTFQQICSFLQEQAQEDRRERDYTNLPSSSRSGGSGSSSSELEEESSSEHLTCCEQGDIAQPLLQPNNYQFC
# [19] = molecular target: Macrophage colony-stimulating factor 1 receptor (Homo sapiens) (UniProt P07333); conditions: at 1 µM
# [20] = molecular target: Tyrosine-protein kinase Fyn (Homo sapiens) (UniProt P06241); conditions: at 0.1 µM
# Chain of Tyrosine-protein kinase Fyn (Homo sapiens) (P06241 2-537 limits assumed): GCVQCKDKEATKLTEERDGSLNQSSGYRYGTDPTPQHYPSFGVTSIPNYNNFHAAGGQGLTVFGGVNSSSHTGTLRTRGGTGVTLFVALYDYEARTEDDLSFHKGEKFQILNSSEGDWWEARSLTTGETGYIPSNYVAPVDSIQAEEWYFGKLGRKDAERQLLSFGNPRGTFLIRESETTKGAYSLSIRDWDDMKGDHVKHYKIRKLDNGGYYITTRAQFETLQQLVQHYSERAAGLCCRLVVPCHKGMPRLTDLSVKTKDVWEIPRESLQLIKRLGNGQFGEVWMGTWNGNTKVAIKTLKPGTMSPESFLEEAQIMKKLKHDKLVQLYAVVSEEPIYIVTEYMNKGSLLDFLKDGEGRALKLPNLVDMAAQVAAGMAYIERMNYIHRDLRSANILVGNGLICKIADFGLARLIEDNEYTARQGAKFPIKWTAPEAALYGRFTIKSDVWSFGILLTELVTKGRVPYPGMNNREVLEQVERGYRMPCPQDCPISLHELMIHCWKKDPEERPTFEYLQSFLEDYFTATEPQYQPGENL
SMILES,inhibition [1],inhibition [2],inhibition [3],inhibition [4],inhibition [5],inhibition [6],inhibition [7],inhibition [8],inhibition [9],inhibition [10],inhibition [11],inhibition [12],inhibition [13],inhibition [14],inhibition [15],inhibition [16],inhibition [17],inhibition [18],inhibition [19],inhibition [20]
COC(=O)Nc1nc2cc(Oc3ccc(NC(=O)Nc4ccccc4)cc3)ccc2[nH]1,5.8%,1.46%,1.92%,3.05%,1.76%,3.54%,0.95%,2.02%,1.72%,4.39%,6.76%,2.19%,4.22%,6.44%,2.44%,1.7%,-0.36%,11.4%,21.8%,0.67%
Nc1nccc(-c2c(-c3ccc(F)cc3)ncn2C2CCNCC2)n1,-3.35% and 1.18%,-2.75% and -0.7%,0.36% and 1.29%,-3.4% and 0.5%,-4.07% and 0.05%,-2.7% and -2.19%,-2.93% and 2.63%,-2.09% and 0.15%,-4.78% and 0.13%,0.73% and -1.84%,3.57% and -1.29%,-0.73% and -0.83%,0.68% and 2.5%,-4.46% and 0.75%,4.31% and -2.1%,0.55% and 1.51%,-0.68% and 1.04%,-0.4% and 1.93%,0.46% and 3.61%,-0.69% and 0.67%
CS(=O)(=O)Nc1ccc(-c2ccc3c(NC(=O)C4CC4)n[nH]c3c2)cc1,2.67%,1.54%,-3.13%,4.81%,3.7%,1.17%,-2.29%,4.35%,2.55%,2.89%,-0.22%,4.12%,4.87%,7.49%,3.86%,-0.12%,2.39%,1.7%,3.16%,0.67%
